Experimental data: PubChem BioAssay AID1259415 (National Center for Advancing Translational Sciences (NCATS), 2018)
The campaign covered roughly 410,000 compounds. About 18,000 (4.4%) were called active. Inconclusive results (about 7%) are left out. For the sample, actives were picked, then their nearest neighbours and some compounds at random. Unmarked numbers belong to inactive results. No stated cut-off is given here; in the data, active means activity change below about -60%; inconclusive means no clear call, values can overlap the other calls; inactive means above about -39%.

Test: qHTS Assay for inhibitors of the human cytomegalovirus (HCMV)
Conditions: HFF cells, HCMV-luciferase reporter, 72 h; at 57.5 µM; stronger effect = lower value
Method in brief: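 Screen run at 2 compound doses on HFFs infected with reporter HCMV, MOI 1 PFU/cell. Luciferase activity from cell lysates at 72 h post infection gave inhibition relative to buffer-only and Salinomycin wells.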
On the % scale 0 is the no-effect control and ±100 the full control effect.

Structure (SMILES) | activity change, negative = inhibition
Cc1nc2ccc(S(=O)(=O)NC(C(=O)NCc3ccccc3Cl)C(C)C)cc2s1 (stereo unspecified) | -12.9%
CC(C)NC(=O)c1ccc(Sc2ccccc2)c([N+](=O)[O-])c1 | -15.4%
CCOc1ccccc1NC(=S)N1CCN(c2cccc(C)c2C)CC1 | -37.3%
CCCNC(=O)N1CCC2(CC1)CN(C(=O)CN1CCOCC1)[C@H](CO)c1[nH]c3cc(OC)ccc3c12 | 0.475%
CNC(=O)/C(C#N)=C/c1c(F)cccc1Cl | -80.3% (active)
CCOc1ccc(S(=O)(=O)NCCC(=O)N2CCCCCCC2)cc1 | -33.2%
COc1ccc(NC(=O)COCc2cc(-c3ccco3)on2)cc1 | 10.4%
COc1ccc(C2(CNC(=O)Cc3ccc(OC)c(OC)c3)CCCC2)cc1 | -33.6%
COc1ccccc1NC(=O)CN(c1ccccc1OC)S(=O)(=O)c1ccccc1 | -93.1% (active)
CN(c1ccccc1)S(=O)(=O)c1cc(C(=O)OCC(=O)N2CCN(C(=O)c3ccco3)CC2)ccc1Cl | -12%
Cc1ccc(NC(=O)CN2C(=O)C(c3ccc(F)cc3)=NC23CCCCCC3)c(C)c1 | 0.733%
COc1ccc(/C=C/C(=O)c2ccc(NS(=O)(=O)c3ccc(C)cc3)cc2)cc1O | -96.5% (active)
CCCc1c(-c2ccccc2F)ncn1Cc1ccccc1OC | -31.6%
COc1ccc(-c2ccc(Nc3ccc(S(=O)(=O)N4CCCC4)cc3)nn2)cc1OC | -67% (active)
COc1ccc(CCn2cc3c(c2-c2ccc(Br)cc2)c(=O)n(C)c(=O)n3C)cc1OC | 15.4%
CCN(CCCNC(=O)c1cc2cc3cc(OC)ccc3nc2s1)c1ccccc1 | 44.1%
O=C1CCCC2=C1C(c1cccs1)n1nc(SCc3ccccc3)nc1N2 (stereo unspecified) | -15.6%
CC(C)OP(=O)(OC(C)C)C(Nc1ccccc1)c1cccc([N+](=O)[O-])c1 (stereo unspecified) | -30.9%
Nc1nc(NCC2CCCO2)nc(Nc2ccccc2F)c1[N+](=O)[O-] (stereo unspecified) | -34.2%
COc1cccc(C(O)Cc2nc3ccccc3n2C)c1OC (stereo unspecified) | 34.8%
CCCCNC(=O)c1nc(C2CCN(S(=O)(=O)c3ccc(F)c(F)c3)CC2)oc1-c1cccc(C(F)(F)F)c1 | 6.36%
N#Cc1c(NC(=O)CCCN2C(=O)c3ccccc3C2=O)oc(-c2ccccc2)c1-c1ccccc1 | -2.46%
Cc1ccc(S(=O)(=O)N(CC(=O)Nc2ccc(Cl)cc2Cl)c2ccccc2C)cc1 | -21.6%

Structure (SMILES) | activity change, negative = inhibition
CCc1ccccc1NC(=O)CN(C)C(=O)c1cc(C2CC2)nn1-c1ccccc1 | -18%
CCc1ccccc1NC(=S)N(CCN1CCCCCC1)Cc1ccco1 | 29.5%
Cc1ccc(-n2c(SCC(=O)NCCC3=CCCCC3)nc3n[nH]c(C)c3c2=N)cc1Cl | -93.6% (active)
CC1CCN(Cc2nc3c(c(=O)n(C)c(=O)n3C)n2CCc2ccccc2)CC1 | -62.3% (active)
Cc1ccc(S(=O)(=O)N2CCN(c3ncnc4ccccc34)CC2)cc1 | -87.3% (active)
CCC(C)NC(=O)c1nn(C)c(=O)c2ccccc12 (stereo unspecified) | 29.9%
CCCN1CCN(CCCNC(=O)c2ccc3nc(Cc4ccccc4)oc3c2)CC1 | 8.36%
Cc1ccccc1CNC(=O)c1cccc(NC(=O)c2nsc3ccccc23)c1 | 66.7%
CCCCSc1ncnc2c1sc1nc(N3CCOCC3)c3c(c12)CCCC3 | 1.23%
CCOc1cccc(/C=N/NC(=S)NCCN2CCOCC2)c1O | -99.8% (active)
CCCCN(C(=O)C1=NN(c2cc(C)ccc2C)C(=O)CC1)c1c(N)n(CCC)c(=O)[nH]c1=O | 8.37%
CC(=O)Nc1ccc(S(=O)(=O)Nc2cc(C)cn(Cc3ccc(C)cc3)c2=O)cc1 | -7.02%
CCOc1ccccc1NC(=O)NC1CCCCCCC1 | -14.2%
CC1=C(c2ccc(Cl)cc2)S(=O)(=O)N=C1N1CCN(c2cc(C)ccc2C)CC1 | 8.61%
CC(=O)N1CCC(C(=O)OCc2ccc(Cl)cc2)(c2ccccc2)CC1 | 7.78%
Cc1ccccc1CSc1nc2c([nH]c3ccccc32)c(=O)n1C | 34.5%
CCCNC(=O)c1ccc2c(c1)ncn2-c1ccc(C)cc1C | -6.25%
OCCCNc1nccc(-c2cc(Nc3cccc(Cl)c3)ncn2)n1 | -97.8% (active)
CS(=O)(=O)N(CC(=O)N/N=C/c1ccccn1)c1ccc(Oc2ccccc2)cc1 | -1.4%
Fc1ccc(-c2nn(-c3ccccc3Cl)c3c2cnc2ccccc23)cc1 | -6.36%
O=C(Cc1ccc(NC(=O)C2CCCN(C(=O)C3CCCCC3)C2)cc1)Nc1cccc(C(=O)N2CCCCC2)c1 (stereo unspecified) | 1.06%
Cc1cc(C)cc(NC(=O)CCCc2nc(-c3ccccc3Cl)no2)c1 | -10.6%
Cc1ccc(S(=O)(=O)Nc2ccc(F)c(S(=O)(=O)N3CCOCC3)c2)cc1 | 11.9%
